Consider 17 molecules from PubChem BioAssay AID1727 (National Center for Advancing Translational Sciences (NCATS), 2009).

The structures appear in SMILES notation. Active and inactive are the calls of the source. Where a call stands in place of a potency, no number is given. The call rests on the fitted dose curve; in most records, active means well fitted curve in the direction sought with a large enough effect; inactive means no such curve, though single readings can be large or run the other way.

Chain of Epidermal growth factor receptor (Homo sapiens) (P00533 whole entry L858R, looked up): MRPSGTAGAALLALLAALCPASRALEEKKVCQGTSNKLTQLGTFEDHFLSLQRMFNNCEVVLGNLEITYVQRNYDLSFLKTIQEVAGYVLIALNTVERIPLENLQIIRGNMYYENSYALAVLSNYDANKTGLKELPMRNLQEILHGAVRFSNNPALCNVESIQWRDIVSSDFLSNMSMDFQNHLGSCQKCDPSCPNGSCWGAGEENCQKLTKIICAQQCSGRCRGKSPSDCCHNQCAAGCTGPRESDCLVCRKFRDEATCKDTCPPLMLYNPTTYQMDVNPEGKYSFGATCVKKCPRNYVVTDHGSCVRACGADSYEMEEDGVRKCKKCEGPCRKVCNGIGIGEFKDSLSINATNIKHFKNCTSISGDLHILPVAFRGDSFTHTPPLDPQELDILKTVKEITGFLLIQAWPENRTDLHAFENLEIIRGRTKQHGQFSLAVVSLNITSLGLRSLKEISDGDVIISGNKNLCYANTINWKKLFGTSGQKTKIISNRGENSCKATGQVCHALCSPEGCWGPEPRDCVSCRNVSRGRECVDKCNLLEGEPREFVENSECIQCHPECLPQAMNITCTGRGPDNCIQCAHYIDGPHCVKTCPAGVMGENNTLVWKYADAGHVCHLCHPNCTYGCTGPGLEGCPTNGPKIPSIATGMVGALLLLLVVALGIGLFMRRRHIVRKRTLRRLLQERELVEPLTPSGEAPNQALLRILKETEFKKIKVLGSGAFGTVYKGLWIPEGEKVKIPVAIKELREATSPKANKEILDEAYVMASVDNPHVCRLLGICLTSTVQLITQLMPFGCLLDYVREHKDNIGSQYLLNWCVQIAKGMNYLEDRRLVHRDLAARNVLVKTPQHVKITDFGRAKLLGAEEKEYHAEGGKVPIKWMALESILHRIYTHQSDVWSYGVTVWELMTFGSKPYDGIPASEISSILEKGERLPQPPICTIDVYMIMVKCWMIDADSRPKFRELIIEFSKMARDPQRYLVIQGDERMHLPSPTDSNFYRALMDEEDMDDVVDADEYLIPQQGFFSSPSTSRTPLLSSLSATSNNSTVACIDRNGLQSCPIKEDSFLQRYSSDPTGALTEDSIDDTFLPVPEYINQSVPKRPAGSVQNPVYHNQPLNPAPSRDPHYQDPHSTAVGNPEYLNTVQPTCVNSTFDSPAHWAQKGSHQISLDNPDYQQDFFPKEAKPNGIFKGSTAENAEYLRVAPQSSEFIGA

The test has as its target Epidermal growth factor receptor (Homo sapiens) (UniProt P00533). The experiment in a line: Assay for Inhibitors of the ERK Signaling Pathway using a Homogeneous Screening Assay: EGFR L858R Kinase Inhibition. Conditions: EGFR L858R kinase biochemical inhibition assay; series mostly up to 21.9 µM. An excerpt: qHTS Assay for Inhibitors of the ERK Signaling Pathway using a Homogeneous Screening Assay
NIH Chemical Genomics Center [NCGC]
NIH Molecular Libraries Screening Centers Network [MLSCN]
Assay Submitter (PI): Dr. Wei Zheng, NCGC/NIH
The Ras/extracellular-signal-regulated kinase (ERK) mitogen activated protein (MAP) kinase signaling pathway (ERK1/2 cascade) plays is a key role in transmitting signals from the cell surface to the nucleus (Nishida and Gotoh 1993; Chang and Karin, 2001). The cascade is initiated by the small G-protein Ras, which recruits Raf […], where activation occurs. Alternatively, this pathway can be activated by elevating intracellular cAMP.
Activation of the ERK pathway is essential in increased cell division and cell survival. Sustained and constitutive activation of the ERK pathway, however, has been linked to uncontrolled cell proliferation, increased cell survival, and tumor progression. Thus, the ERK has been as an attractive target for cancer chemotherapy in the past few years (Sebolt-Leopold and Herrera, 2004). Given its physiological and pathological importance, assessment of ERK phosphorylation has been broadly performed in both basic research and drug discovery. Most assays for the measurement of ERK phosphorylation use the antibody-based detection methods, such as western blot and ELISA. These assays require multiple reagent additions with cell wash steps and are not suitable for high-throughput screening.
The current cell-based ERK phosphorylation assay was performed using AlphaScreen platform. AlphaScreen is a two bead-based proximity-dependent chemical energy transfer luminescent assay platform. The assay reagents (ERK SureFire(TM) kit) were supplied from TGR BioSciences (Australia). In the presence of specific antibodies, phosphorylated ERK will bring "donor" and "acceptor" beads to a proximity range (<200 nm), and subsequently lead a chemical luminescent reaction upon exciting donor beads with 680 nm laser. To validate pathway hits from the cell-based assay, enzyme assays consisting of EGFR tyrosine kinase, Raf and MEK were used as a means of deciphering the enzymes of target for the prioritized group of compounds derived from the HEK-293 cell based assay. The compounds were tested against significant members of the ERK signaling pathway EGFR and EGFR mutants (EGFR L858R, EGFR T790M, and EGFR L858R T790M). In order to establish the specificity of the prioritized compounds for EGFR and EGFR mutants, the compounds were also assayed against other important ERK signaling pathway enzymes, c-RAF and MEK-1.
NCGC Assay Protocol Summary:
The HTRF kinase assay (components supplied as kit by Cisbio) was chosen for the EGFR and EGFR mutant enzyme assays that applied the time resolved fluorescence resonance energy transfer (TR-FRET) principle. A peptide substrate is labeled with a biotin that can bind to XL665 labeled streptavidin and the anti-phosphoresidue antibody is labeled with Eu+. Upon phosphorylation of the substrate, the antibody binds to phosphorylated substrate that enables TR-FRET detection in homogenous assay format.
An HTRF Kinease TK assay kit (Cisbio, Bedford, MA) was used to develop the EGFR and EGFR mutant assays (Harbert et al., 2008. Harbert C, Marshall J, Soh S, Steger K. Development of a HTRF Kinase Assay for Determination of Syk Activity. Current Chemical Genomics. 1: 20-26. 2008). EGFR and EGFR mutants were obtained from Invitrogen. The assay buffer was composed of 50 mM HEPES (pH 7.0), 5 mM MgCl2, 5mM DTT, 0.1 % NaN3, 0.1 % BSA and 0.1 mM orthovanadate.
The HTRF assays were preformed according to the HTRF Kinease TK kit. Optimization for each enzyme was preformed in 384 well format (data not included). All reagents were dispensed into 1536 well plates.
(1) Enzyme, […] EGFR at 3 nM final
(2) Compound, 22 nl, Library Compounds in 0.128 to 10 mM titration series or control
(3) Reagent, 1.5 ul 10 uM ATP and 0.25 uM substrate final
(4) Incubation for 30 min, Ambient conditions
[…]
Consider `O=C1c2ccccc2C(=O)c2c(NCCCN(CCO)CCO)cccc21`, for which the Potency entry was “inactive”.

For `Cn1c(=O)[nH]c2nnc(-c3ccc(Cl)c(Cl)c3)nc2c1=O`, the Potency result was “inactive”.

Consider `CCN(CC)CCC(=O)Nc1cccc2c1C(=O)c1ccccc1C2=O`, for which the Potency result is “inactive”.

Take `Cc1nc2ccccc2nc(=O)c1NNc1ccccc1`: the Potency is 631 nM (active).

On to `O=C(Nc1nc(-c2ccccc2)cs1)c1ccc(N2CCOCC2)c([N+](=O)[O-])c1`, for which the Potency entry is “inactive”.

Take `COc1ccc(C(=O)c2ccc(Cl)c([N+](=O)[O-])c2)cc1`: the Potency entry was “inactive”.

`O=C1c2ccccc2C(=O)c2c1cccc2N1CCCC1`: the Potency entry is “inactive”.

`Cn1nc(-c2ccccn2)nc2c(=O)n(C)c(=O)nc1-2`: the Potency result is “inactive”.

Turning to `Fc1ccc(Nc2ncnc3sc4c(c23)CCC4)cc1F`, the Potency is 44.7 nM (active).

Consider `CCn1c(=O)c2[nH]c(-c3ccccc3)nc2n(CC)c1=O`, for which the Potency entry is “inactive”.

Consider `Cn1nc(-c2ccc(Cl)cc2)nc2c(=O)n(C)c(=O)nc1-2`, for which the Potency result is “inactive”.

For `CNc1cccc2c1C(=O)c1ccccc1C2=O`, the Potency result is “inactive”.

For `CS(=O)(=O)CCNCc1nc(-c2ccc3ncnc(Nc4ccc(OCc5cccc(F)c5)c(Cl)c4)c3c2)cs1`, the Potency is 50.1 nM (active).

On to `CN(C)c1cccc2c1C(=O)c1ccccc1C2=O`, for which the Potency result is “inactive”.

Consider `Cc1ccc2nc(=O)c(NNc3ccccc3)cnc2c1`, for which the Potency was 631 nM (active).

Take `Cc1ccc(NNc2c(C)nc3ccccc3nc2=O)cc1`: the Potency is 3160 nM (active).

As to `N#C/C(=C(/N)Sc1ccc(N)cc1)c1ccccc1C(F)(F)F`, the Potency result is “inactive”.
